Publication doi:10.1101/2024.03.05.583629

Each sequence was assayed against pT7_6His-AlfaTag-HOXD13 (human, UniProt P35453 263-343) (assay: PADIT-seq). Settings: dsDNA, one strand shown.
Sequence of pT7_6His-AlfaTag-HOXD13 (P35453 263-343): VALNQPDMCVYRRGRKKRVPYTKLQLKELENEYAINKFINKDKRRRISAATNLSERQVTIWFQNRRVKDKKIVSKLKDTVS
For “CTCGAGGATATCAAGATCTGGCCTCGGCTTGATAAAAGGAACCTCTAGCTAGCCGACTCACTATAGGGATAATCGCCCTGAGCAAAGACC”, the binding signal was 0.619 ± 0.0899 log2FC. “CTCGAGGATATCAAGATCTGGCCTCGGCCTTTTAGGCGGAACCTCTAGCTAGCCGACTCACTATAGGGATAATCGCCCTGAGCAAAGACC” showed a binding signal of -0.31 ± 0.108 log2FC. In the case of “CTCGAGGATATCAAGATCTGGCCTCGGCTATCCACGCGGAACCTCTAGCTAGCCGACTCACTATAGGGATAATCGCCCTGAGCAAAGACC”, the binding signal is reported as -1.03 ± 0.113 log2FC. Work on “CTCGAGGATATCAAGATCTGGCCTCGGCATTTTAGAGGGAACCTCTAGCTAGCCGACTCACTATAGGGATAATCGCCCTGAGCAAAGACC” yielded a binding signal of 1.43 ± 0.0957 log2FC. Work on “CTCGAGGATATCAAGATCTGGCCTCGGCTTAGTAAAAGGAACCTCTAGCTAGCCGACTCACTATAGGGATAATCGCCCTGAGCAAAGACC” yielded a binding signal of 1.23 ± 0.0947 log2FC. “CTCGAGGATATCAAGATCTGGCCTCGGCCGGATAAAAGGAACCTCTAGCTAGCCGACTCACTATAGGGATAATCGCCCTGAGCAAAGACC” was tested, and the binding signal was 0.58 ± 0.0859 log2FC. “CTCGAGGATATCAAGATCTGGCCTCGGCGCGTGGCCGGGAACCTCTAGCTAGCCGACTCACTATAGGGATAATCGCCCTGAGCAAAGACC” showed a binding signal of -1.04 ± 0.14 log2FC. “CTCGAGGATATCAAGATCTGGCCTCGGCGGTTTAAAAGGAACCTCTAGCTAGCCGACTCACTATAGGGATAATCGCCCTGAGCAAAGACC” gave a binding signal of 1.97 ± 0.078 log2FC. For “CTCGAGGATATCAAGATCTGGCCTCGGCTTTTTACGGGGAACCTCTAGCTAGCCGACTCACTATAGGGATAATCGCCCTGAGCAAAGACC”, the binding signal was 3.16 ± 0.0883 log2FC. For “CTCGAGGATATCAAGATCTGGCCTCGGCATTTTACCAGGAACCTCTAGCTAGCCGACTCACTATAGGGATAATCGCCCTGAGCAAAGACC”, the binding signal was 0.505 ± 0.0919 log2FC. Work on “CTCGAGGATATCAAGATCTGGCCTCGGCCGCCCAACTGGAACCTCTAGCTAGCCGACTCACTATAGGGATAATCGCCCTGAGCAAAGACC” yielded a binding signal of -1.02 ± 0.119 log2FC. With “CTCGAGGATATCAAGATCTGGCCTCGGCATACTAAAAGGAACCTCTAGCTAGCCGACTCACTATAGGGATAATCGCCCTGAGCAAAGACC” the binding signal was 0.619 ± 0.0967 log2FC. With “CTCGAGGATATCAAGATCTGGCCTCGGCATTTTATTGGGAACCTCTAGCTAGCCGACTCACTATAGGGATAATCGCCCTGAGCAAAGACC” the binding signal was 3.32 ± 0.0805 log2FC. “CTCGAGGATATCAAGATCTGGCCTCGGCGGACCACGCGGAACCTCTAGCTAGCCGACTCACTATAGGGATAATCGCCCTGAGCAAAGACC” was tested, and the binding signal was -0.846 ± 0.11 log2FC. “CTCGAGGATATCAAGATCTGGCCTCGGCGCGTACGCGGGAACCTCTAGCTAGCCGACTCACTATAGGGATAATCGCCCTGAGCAAAGACC” gave a binding signal of -1.05 ± 0.139 log2FC. With “CTCGAGGATATCAAGATCTGGCCTCGGCCTTTTAGTAGGAACCTCTAGCTAGCCGACTCACTATAGGGATAATCGCCCTGAGCAAAGACC” the binding signal was 1.19 ± 0.0808 log2FC. For “CTCGAGGATATCAAGATCTGGCCTCGGCAATTGGGCGGGAACCTCTAGCTAGCCGACTCACTATAGGGATAATCGCCCTGAGCAAAGACC”, the binding signal was -0.563 ± 0.097 log2FC. “CTCGAGGATATCAAGATCTGGCCTCGGCTTTGTAAAAGGAACCTCTAGCTAGCCGACTCACTATAGGGATAATCGCCCTGAGCAAAGACC” gave a binding signal of 1.2 ± 0.0832 log2FC. “CTCGAGGATATCAAGATCTGGCCTCGGCGTGATAAAAGGAACCTCTAGCTAGCCGACTCACTATAGGGATAATCGCCCTGAGCAAAGACC” showed a binding signal of 1.99 ± 0.0801 log2FC. With “CTCGAGGATATCAAGATCTGGCCTCGGCCCTATAAAAGGAACCTCTAGCTAGCCGACTCACTATAGGGATAATCGCCCTGAGCAAAGACC” the binding signal was 2.89 ± 0.0925 log2FC. For “CTCGAGGATATCAAGATCTGGCCTCGGCGACCTAAAAGGAACCTCTAGCTAGCCGACTCACTATAGGGATAATCGCCCTGAGCAAAGACC”, the binding signal was -0.787 ± 0.0956 log2FC. With “CTCGAGGATATCAAGATCTGGCCTCGGCCGCCCAAAGGGAACCTCTAGCTAGCCGACTCACTATAGGGATAATCGCCCTGAGCAAAGACC” the binding signal was -0.802 ± 0.123 log2FC. “CTCGAGGATATCAAGATCTGGCCTCGGCATTTTAACTGGAACCTCTAGCTAGCCGACTCACTATAGGGATAATCGCCCTGAGCAAAGACC” gave a binding signal of 1.48 ± 0.0833 log2FC. In the case of “CTCGAGGATATCAAGATCTGGCCTCGGCTTCGTAAAAGGAACCTCTAGCTAGCCGACTCACTATAGGGATAATCGCCCTGAGCAAAGACC”, the binding signal is reported as 1.86 ± 0.0804 log2FC. “CTCGAGGATATCAAGATCTGGCCTCGGCATCGTAAAAGGAACCTCTAGCTAGCCGACTCACTATAGGGATAATCGCCCTGAGCAAAGACC” was tested, and the binding signal was 2.79 ± 0.0886 log2FC. In the case of “CTCGAGGATATCAAGATCTGGCCTCGGCCCGCCACGCGGAACCTCTAGCTAGCCGACTCACTATAGGGATAATCGCCCTGAGCAAAGACC”, the binding signal is reported as -1.05 ± 0.125 log2FC. Work on “CTCGAGGATATCAAGATCTGGCCTCGGCGTTTTAACCGGAACCTCTAGCTAGCCGACTCACTATAGGGATAATCGCCCTGAGCAAAGACC” yielded a binding signal of -0.0101 ± 0.0939 log2FC. Work on “CTCGAGGATATCAAGATCTGGCCTCGGCATTTTATGAGGAACCTCTAGCTAGCCGACTCACTATAGGGATAATCGCCCTGAGCAAAGACC” yielded a binding signal of 3.3 ± 0.0767 log2FC. With “CTCGAGGATATCAAGATCTGGCCTCGGCGTTTTAAACGGAACCTCTAGCTAGCCGACTCACTATAGGGATAATCGCCCTGAGCAAAGACC” the binding signal was 0.884 ± 0.0954 log2FC. Sequence “CTCGAGGATATCAAGATCTGGCCTCGGCCACTTAAAAGGAACCTCTAGCTAGCCGACTCACTATAGGGATAATCGCCCTGAGCAAAGACC” has a binding signal of 1.17 ± 0.0931 log2FC. For “CTCGAGGATATCAAGATCTGGCCTCGGCTTTTTAAATGGAACCTCTAGCTAGCCGACTCACTATAGGGATAATCGCCCTGAGCAAAGACC”, the binding signal was 1.81 ± 0.0949 log2FC. For “CTCGAGGATATCAAGATCTGGCCTCGGCCTGTTAAAAGGAACCTCTAGCTAGCCGACTCACTATAGGGATAATCGCCCTGAGCAAAGACC”, the binding signal was 2.25 ± 0.0806 log2FC. “CTCGAGGATATCAAGATCTGGCCTCGGCCTTTTATATGGAACCTCTAGCTAGCCGACTCACTATAGGGATAATCGCCCTGAGCAAAGACC” was tested, and the binding signal was 2.91 ± 0.0779 log2FC. “CTCGAGGATATCAAGATCTGGCCTCGGCGCGTGGAAGGGAACCTCTAGCTAGCCGACTCACTATAGGGATAATCGCCCTGAGCAAAGACC” gave a binding signal of -0.832 ± 0.125 log2FC. “CTCGAGGATATCAAGATCTGGCCTCGGCATTTTACCCGGAACCTCTAGCTAGCCGACTCACTATAGGGATAATCGCCCTGAGCAAAGACC” was tested, and the binding signal was -0.0737 ± 0.0918 log2FC. In the case of “CTCGAGGATATCAAGATCTGGCCTCGGCAATGTAAAAGGAACCTCTAGCTAGCCGACTCACTATAGGGATAATCGCCCTGAGCAAAGACC”, the binding signal is reported as 0.947 ± 0.0815 log2FC. For “CTCGAGGATATCAAGATCTGGCCTCGGCCTTTTAGGTGGAACCTCTAGCTAGCCGACTCACTATAGGGATAATCGCCCTGAGCAAAGACC”, the binding signal was 0.366 ± 0.0957 log2FC. “CTCGAGGATATCAAGATCTGGCCTCGGCATTTTAGGAGGAACCTCTAGCTAGCCGACTCACTATAGGGATAATCGCCCTGAGCAAAGACC” was tested, and the binding signal was 1.62 ± 0.0831 log2FC.
